Compound activity as filed in PubChem BioAssay.
The sample as a whole holds a higher share of hits than the screen did.
BL2 CD40 inh: inhibitors of CD40-induced NF-kB signaling, primary screen, BL2 cells, luciferase reporter, single point; AID 1053188, 2014; CD40L-induced, 4 h; inhibition, % at 10 µM; 0.94% of 83,000 active;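 active means mean inhibition of at least 50% with a set share of replicates also reaching that level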;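 further: 0% = neutral control wells and 100% = IKK inhibitor VII at 50 µM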
* = called active by the depositor; ! = a repeat was not active; [ ] = another dose, or the depositor's remark.

SMILES	BL2 CD40 inh
Cc1nnnn1/C(=C\c1ccccc1)C(=O)OCC(=O)Nc1ccc(Cl)cc1F	78*
CC(C)NC(=O)N(C)C[C@H]1Oc2ccc(NS(C)(=O)=O)cc2CC(=O)N(C)C[C@H]1C	-3
C[C@H](C(=O)N(C)C[C@@H]1OCc2ccccc2-c2c(n(C)c3ccccc23)C(=O)N([C@H](C)CO)C[C@@H]1C)c1ccccc1	-11
O=C(OCC(=O)N1CCN(c2ccccc2)CC1)c1ccccc1NCCO	35*
N#Cc1cccc(-c2ccc(C3[C@@H]4CN(S(=O)(=O)c5ccccc5F)C[C@H]3N4)cc2)c1 (some centres undefined)	2
CNC[C@@H]1OCCCC[C@H](C)Oc2ccc(NS(=O)(=O)c3ccc(F)cc3)cc2C(=O)N([C@H](C)CO)C[C@@H]1C	-8[25 µM]
C[C@H]1CN(C)C(=O)c2cc(N)ccc2O[C@@H]1CN(C)C(=O)OC(C)(C)C	-2
C[C@H](NC(=O)C[C@H]1CC[C@@H]2[C@@H](COc3ccc(NS(=O)(=O)c4ccc(Cl)cc4)cc3C(=O)N2C)O1)c1ccccc1	21[25 µM]
CN(C)C(=O)[C@@H]1[C@@H](CO)[C@@H]2Cn3c(ccc(C4=CCCC4)c3=O)[C@H]1N2CCC(F)(F)F	9[25 µM]
FC(F)(F)CN1C[C@@H]2C(c3ccccc3)[C@H](C1)N2CC(F)(F)F (some centres undefined)	1
O=C(Nc1ccc(F)cc1)N1CCCCN2[C@H](CO)[C@H](c3ccc(C#CC4CC4)cc3)[C@@H]2C1	13[25 µM]
CCS(=O)(=O)N1[C@H](CO)[C@H](c2ccccc2)[C@@H]1CN(C)Cc1ccccn1	3[25 µM]
CN1[C@H](C(=O)N2CCCCC2)[C@@H](CO)[C@@H]2Cn3c(ccc(/C=C/c4ccccc4)c3=O)[C@@H]21	1[25 µM]
CCCC#Cc1cnc2c(c1)C(=O)N([C@@H](C)CO)C[C@H](C)[C@@H](CN(C)C(=O)Cc1ccncc1)O2	-4[25 µM]
CO[C@@H]1CN(C)C(=O)c2ccc(NC(=O)c3cc(C)on3)cc2OC[C@@H](C)N(C)C[C@@H]1C	-6
C[C@H](CO)N1C[C@H](C)[C@H](CN(C)S(=O)(=O)c2cccc(F)c2)OCc2ccccc2-c2c(n(C)c3ccccc23)C1=O	-3
COc1cccc(NC(=O)N2CC(=O)N3[C@H](CO)[C@H](c4ccc(C#CC5CCCC5)cc4)[C@@H]3C2)c1	-3
COc1cccc(NC(=O)N2CC[C@@H]3[C@@H](CO)N(C)c4ccc(-c5ccccc5)cc4[C@@H]32)c1	0
CSc1nnc(NC(=O)c2nc(S(=O)(=O)Cc3ccccc3)ncc2Cl)s1	102*
O=C(C1CCOCC1)N1C[C@@H]2[C@H](c3ccccc31)[C@@H](CO)N2C(=O)Nc1ccccc1F	4[25 µM]
CCCNC(=O)N1[C@H](C#N)[C@@H](c2ccc(C#Cc3cccc(F)c3)cc2)[C@@H]1CO	-1[25 µM]
COc1ccccc1CN(C)C[C@@H]1OCc2ccccc2-c2ccccc2C(=O)N([C@@H](C)CO)C[C@@H]1C	-13[25 µM]
C[C@@H]1CN([C@H](C)CO)C(=O)c2c(c3ccccc3n2C)-c2ccccc2CO[C@@H]1CN(C)S(=O)(=O)c1ccc([N+](=O)[O-])cc1	22[25 µM]
CCNC(=O)COC(=O)c1ccc(-c2nc3ccccc3s2)s1	-56
O=C(CSC1=NCCS1)N1N=C(c2cccs2)CC1c1ccc(F)cc1 (centres undefined)	8
SMILES	BL2 CD40 inh
C[C@H](CO)N1C[C@H](C)[C@H](CN(C)S(=O)(=O)c2ccccc2)OCc2ccccc2-c2c(n(C)c3ccccc23)C1=O	6
O=C(N/N=C/c1cccc(O)c1)c1ccc2c(c1)OCCO2	75*
COc1cccc(-c2ccc(C3[C@@H]4CN(C(=O)C5CC5)C[C@H]3N4)cc2)c1 (some centres undefined)	63*!
C[C@@H]1CN([C@@H](C)CO)C(=O)CCCn2cc(nn2)CO[C@@H]1CN(C)Cc1ccc(O)cc1	-3
C[C@H]1CN([C@@H](C)CO)C(=O)c2c(c3ccccc3n2C)-c2ccccc2CO[C@@H]1CN(C)S(=O)(=O)c1cccc(F)c1	5
CC(=NNC(=S)N1CCN(c2ccccn2)CC1)c1nccs1	78*
N#C[C@H]1[C@H](c2ccccc2C2=CCCCC2)[C@H](CO)N1S(=O)(=O)c1cccc(F)c1	15
O=C(Nc1cccc(Cl)c1)N1C[C@H]2[C@@H](c3ccccc31)[C@@H](CO)N2C(=O)C1CC1	1
COc1ccc(NC(=O)Nc2ccc3c(c2)C(=O)N([C@H](C)CO)C[C@H](C)[C@H](CN(C)Cc2ccc(C(F)(F)F)cc2)OCCCC[C@H](C)O3)cc1	5
CO[C@@H]1CN(C)C(=O)c2ccc(NC(=O)c3cc(C)on3)cc2OC[C@H](C)NC[C@@H]1C	-7[25 µM]
O=C(C1CCCC1)N1CC(=O)N2[C@H](CO)[C@@H](c3ccc(C#CCc4ccccc4)cc3)[C@@H]2C1	39
CCCCCCCCCCCCCCCC(=O)C1C(=O)OC(CO)C1=O (centres undefined)	-13[25 µM]
COc1ccc(C(=O)NC2c3ccccc3-c3ccccc32)cc1	14
COc1c(C(=O)Nc2ccc(Cc3ccncc3)cc2)ccc2ccccc12	-25
C[C@@H]1CN([C@@H](C)CO)C(=O)c2cccc(NC(=O)c3ccncc3)c2O[C@H]1CN(C)S(=O)(=O)c1ccccc1	-9[25 µM]
C[C@@H]1CN([C@@H](C)CO)C(=O)c2c(c3ccccc3n2C)-c2ccccc2CO[C@H]1CN(C)C(=O)Nc1cccc(C(F)(F)F)c1	70*[25 µM]
C[C@@H]1CN([C@H](C)CO)C(=O)c2c(c3ccccc3n2C)-c2ccccc2CO[C@@H]1CN(C)Cc1ccccc1	23
COc1cc(/C=C/c2ccc(OC)cc2OC)cc(OC)c1	-22[25 µM]
O=C1CCCN1c1ccc(S(=O)(=O)Nc2ccc3c(c2)OCCO3)cc1	19
C[C@H]1CN([C@@H](C)CO)C(=O)c2ccccc2-c2ccccc2CO[C@H]1CN(C)C(=O)Cc1ccccc1	7[25 µM]
O=C(/C=C/c1ccccc1)Nc1cccc(C(=O)O)c1	82*
Cc1cc(C(=O)NCCCC(=O)O)c(C)o1	25
Oc1[nH]c2ccccc2c1N=Nc1ccccc1	-73
O=[N+]([O-])c1cccc2cnccc12	11
CC12CN3CC(C)(CN(C1)C3c1ccc3c(c1)OCO3)C2=O (centres undefined)	36*
SMILES	BL2 CD40 inh
CO[C@H](CN(C)S(=O)(=O)c1ccc(Cl)cc1)[C@@H](C)CN([C@@H](C)CO)S(=O)(=O)c1cccc(Cl)c1	5
CCNC(=O)[C@@H]1[C@@H](CO)[C@@H]2Cn3c(ccc(-c4ccccc4)c3=O)[C@@H]2N1C(=O)C1CCC1	-2
COc1ccccc1C(=O)NCCC(=O)Nc1nc2ccccc2[nH]1	52*
Cc1cc(C=O)c(C)c2c1[nH]c1ccccc12	10
CN(C)c1ccc(C=c2c3cc(O)ccc3n3c2cc(-c2ccccc2)[n+]3C)cc1	80*
CCCNC(=O)N(C)C[C@H]1[C@H](c2ccccc2)[C@@H](CO)N1C(=O)c1ccccc1	-3[25 µM]
C[C@H](CO)N1C[C@H](C)[C@@H](CN(C)CC2CCCCC2)OCc2cn(nn2)CCCC1=O	1[25 µM]
CCN1C(=O)C(CC(=O)Nc2ccc(F)cc2)N(Cc2ccco2)C1=S (centres undefined)	37*
C[C@H](CO)N1C[C@H](C)[C@@H](CN(C)S(=O)(=O)c2ccc(C(F)(F)F)cc2)OCc2ccccc2-c2ccccc2C1=O	8[25 µM]
Cc1ccc(C)c(C(=O)c2c(C)nc3sccn23)c1	9
O=C(CCS(=O)(=O)c1ccccc1)N(CCCN1CCOCC1)c1nc2ccc(F)cc2s1	72*
N#C[C@H]1[C@@H](c2ccc(C#Cc3cccc(F)c3)cc2)[C@H](CO)N1C(=O)C1CC1	-1
CC=Cc1ccc2n(c1=O)C[C@H]1[C@H](CO)[C@@H](C(=O)NCCCN(C)C)[C@@H]2N1C(=O)c1ccccc1 (mixture of isomers)	6[25 µM]
C[C@@H]1CN([C@@H](C)CO)C(=O)c2c(c3ccccc3n2C)-c2ccccc2CO[C@@H]1CN(C)S(=O)(=O)c1cn(C)cn1	-3[25 µM]
O=C(/C=C/c1cccc([N+](=O)[O-])c1)OCC(=O)c1ccccc1	-5
CC(=O)NCc1nnc2c3ccccc3c(-c3ccccc3)nn12	16
O=C(C[C@@H]1CC[C@@H]2[C@H](COC[C@@H](O)CN2Cc2nccs2)O1)N1CCC(Cc2ccccc2)CC1	4[25 µM]
